Source: PubChem (National Center for Advancing Translational Sciences (NCATS))
Pf Dd2 inh: Plasmodium falciparum Dd2 growth inhibition | P. falciparum Dd2 growth, SYBR Green, 72 h | Potency, µM (top dose mostly 28.9 µM), inactives show top-dose activity, negative = inhibition, hits mostly inhibitors | hit rate 4.3% among 120,000; active means well fitted inhibition curve with a large enough effect;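 further: plate controls were DMSO vehicle for no effect and reference drug for full effect; nearly all actives have a fitted effect of over 65% in size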
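Readout: SYBR Green fluorescence, 485 nm excitation, 535 nm emission, after ~16 h lysis at 37C. Before that, Dd2-infected red cells (2.5% hematocrit) grew 72 h with compound, 29 uM top final concentration.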
* marks the source's active call; other numbers are inactive results; i = inactive; [ ] = dose if it differs, or a comment. The sample as a whole holds a higher share of hits than the screen did. Potency means the concentration at half of the fitted maximal effect.

SMILES	Pf Dd2 inh
CCOCCCNC(=O)N1CCC(N2CC3CC(C2)[C@H]2CCCC(=O)N2C3)CC1 (some centres not stated)	13.0%
CN1CCN(C(=O)Cc2c[nH]c3ncc(-c4cccc(OC(F)(F)F)c4)cc23)CC1	i
COc1ccc(F)cc1-c1ccc(C=O)cc1	3.0%[44.1 µM]
Cc1ccccc1-c1cnc2[nH]cc(CC(=O)NCc3cccnc3)c2c1	-14.8%[44.1 µM]
Cc1cncc(C(=O)N[C@@H]2CN(S(C)(=O)=O)C[C@H]2CN(C)C)c1	32.1%
Cc1cccc(-c2cnc3[nH]cc(CC(N)=O)c3c2)c1	i
COc1cccc(C(CC(=O)NCCc2ccc(OC)c(OC)c2)c2c[nH]c3ccccc23)c1 (configuration not stated)	-16.0%
Cn1ccc(C(=O)NCc2nnc3n2C(C(=O)N2CCN(c4ncccn4)CC2)CC3)n1 (configuration not stated)	27.0%
COc1ccc(CCNC(=O)c2ccc3c(c2)N=C(C)c2cc(C)ccc2S3)cc1OC	11.2µM*
O=C(NC1CCCCC1)c1ccc(CSc2nc3cccnc3n2Cc2ccc(F)cc2)cc1	20.4%[5.79 µM]
Cc1ccsc1CN1C[C@@H](NC(=O)c2cccnc2)C[C@H]1CO	-17.8%
O=C(CCc1c[nH]c2ccccc12)N1[C@H]2CC[C@@H]1c1cnc(-c3ccccc3)nc1C2	-19.2%
CC(C)(C)c1ccc(-c2cc(C[C@H]3CNCC[C@H]3CC(=O)NCCN3CCOCC3)no2)cc1	10µM*
CCCC1c2nccn2CCCN1C(=O)c1cccc(OC)c1OC (configuration not stated)	14.1%
COCC(=O)NC1CCC12CCN(C(=O)C1CCC1)CC2 (configuration not stated)	13.2%
OC1(c2csc(CN3CCN(c4ccccn4)CC3)n2)CCN(Cc2ccccc2)CC1	8.91µM*
COCC(=O)N[C@@H]1CN(Cc2c(F)cccc2Cl)C[C@H]1CO	-19.6%
Cc1nc(-c2ccco2)cc([C@H]2CN3CC[C@H]2C[C@@H]3CNC(=O)C2CC2)n1	i
COc1ccccc1-c1ncc2c(n1)OCCN(Cc1ccc(F)cc1F)C2=O	i
CCC1=Nc2cc(C(=O)NCCC(C)C)ccc2Sc2ccc(Br)cc21	12.6µM*
Cc1cc(C)n2ncc(C(=O)NCc3cc4n(n3)CCN(C(=O)N(C)C)C4)c2n1	-14.3%
COc1ccc(C(=O)N2CCC(n3cc(-c4nc(C)no4)nn3)C2)cc1F (configuration not stated)	i
Cc1ccc(NC(=O)c2ccc3c(=O)n4nc(Nc5ccccc5C)sc4nc3c2)cc1C	-2.4%
CCn1nc(C)c(CN2C[C@@H](CO)[C@H](NC(=O)c3ccccc3)C2)c1C	-3.7%
COc1ccc(CN2CCC([C@@H]3CNC[C@H]3CO)CC2)c(Cl)c1OC	42.5%
SMILES	Pf Dd2 inh
CSc1cccc(NC(=O)NC[C@H]2C[C@@H]3CCN2C[C@@H]3CN2CCN(c3ncccn3)CC2)c1	i
Cc1noc([C@@H]2CN(C(=O)c3ccc(F)c(Cl)c3)C[C@H]2CO)n1	-15.9%
Cc1ccc(CN2C(=O)[C@@H]3C[C@@H](O)CN3C3(CN(Cc4ccc(F)cc4)C3)C2=O)o1	14.1µM*
Cc1ccccc1NC(=O)Cn1cc(C(=O)c2ccco2)c2ccccc21	-4.8%
Cn1ncc2c(C(=O)NCC3CC3)cc(-c3cccnc3)nc21	12.6µM*
COc1cc(C(=O)NCCSc2c(C)[nH]c3ccccc23)cc(OC)c1OC	-21.2%
O=C(Cc1c[nH]c2ncc(-c3ccccc3)cc12)Nc1cccnc1	-29.0%[44.1 µM]
CCN1CCN(C2(C(=O)NCCc3ccccc3)Cc3ccccc3C2)CC1	5.01µM*
CC(C)(C)c1ccc(-c2cc(C[C@H]3CNCC[C@H]3CC(=O)N3CCC(Cc4ccccc4)CC3)no2)cc1	i
O=C(Cc1ccccc1Cl)N1CCC2(CC1)NC(=O)N(c1ccc(F)cc1)N2	-18.4%
CCN(CC)C[C@H]1CN2CC[C@H]1C[C@@H]2CNS(=O)(=O)c1ccc(Cl)cc1	-15.4%[44.1 µM]
CC1=Nc2cc(C(=O)NC3CCCC3)ccc2Sc2ccc(Cl)cc21	11.2µM*
Cc1noc(C)c1[S+](=O)([O-])N1CCC2(CC1)C(=NC1CCCCC1)NC(=O)N2c1cccnc1	19.0%
Cc1ccc(N2CCC(N[C@@H]3CC[C@@H](N)C3)CC2)cc1Cl	12.6µM*
O=C1NC(C(=O)Nc2ccccc2F)Cn2cccc21 (configuration not stated)	24.4%
COCC(=O)N1CC[C@H]2COC(=O)N2c2cc(C)ccc2C1	15.8%[44.1 µM]
Cn1cnc(S(=O)(=O)N2CC(N(CC3CC3)C3CCOCC3)C2)c1	-6.0%
Cc1ccc(CN(C(=O)c2ccco2)c2ccc(CC(=O)N(C)Cc3ccccc3)cc2)cc1	-26.6%
O=C(O)c1cccc(-c2n[nH]c3c2CC(=O)N(CCOc2ccccc2)C3)c1	-12.3%[44.1 µM]
COCC(=O)NC1CCC12CCN(C(=O)NCc1ccc(C)cc1)CC2 (configuration not stated)	-2.1%
CCn1ccc(C(=O)N2CCc3c(nc(-c4ccc(OC)cc4)[nH]c3=O)C2)n1	-28.9%
CCCc1cc(CN(C)c2nc(CCN)nc3sc(C)c(C)c23)[nH]n1	10µM*
COCCCNc1ncnc2onc(-c3ccc(F)cc3)c12	123.2%
